Data published in PubChem BioAssay.
The source made the active and inactive calls.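 Rule for the calls: active = inhibition above the screen-wide mean plus 3 SD, about 51%; inactive = the rest.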

Molecular target: ATP-binding cassette sub-family B member 6 (Homo sapiens) (UniProt Q9NP58)
Test: blockers of ABCB6-driven porphyrin uptake – K562-ABCB6 cells, flow cytometry, validation set, pilot screen (AID 588550);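 note: 0% = DMSO wells and 100% = benzethonium chloride 70 µM positive control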
Conditions: K562-ABCB6 porphyrin accumulation, 1 h, at 10 µM, active compounds read high

ATP-binding cassette sub-family B member 6 (Homo sapiens), sequence (Q9NP58 whole entry, looked up): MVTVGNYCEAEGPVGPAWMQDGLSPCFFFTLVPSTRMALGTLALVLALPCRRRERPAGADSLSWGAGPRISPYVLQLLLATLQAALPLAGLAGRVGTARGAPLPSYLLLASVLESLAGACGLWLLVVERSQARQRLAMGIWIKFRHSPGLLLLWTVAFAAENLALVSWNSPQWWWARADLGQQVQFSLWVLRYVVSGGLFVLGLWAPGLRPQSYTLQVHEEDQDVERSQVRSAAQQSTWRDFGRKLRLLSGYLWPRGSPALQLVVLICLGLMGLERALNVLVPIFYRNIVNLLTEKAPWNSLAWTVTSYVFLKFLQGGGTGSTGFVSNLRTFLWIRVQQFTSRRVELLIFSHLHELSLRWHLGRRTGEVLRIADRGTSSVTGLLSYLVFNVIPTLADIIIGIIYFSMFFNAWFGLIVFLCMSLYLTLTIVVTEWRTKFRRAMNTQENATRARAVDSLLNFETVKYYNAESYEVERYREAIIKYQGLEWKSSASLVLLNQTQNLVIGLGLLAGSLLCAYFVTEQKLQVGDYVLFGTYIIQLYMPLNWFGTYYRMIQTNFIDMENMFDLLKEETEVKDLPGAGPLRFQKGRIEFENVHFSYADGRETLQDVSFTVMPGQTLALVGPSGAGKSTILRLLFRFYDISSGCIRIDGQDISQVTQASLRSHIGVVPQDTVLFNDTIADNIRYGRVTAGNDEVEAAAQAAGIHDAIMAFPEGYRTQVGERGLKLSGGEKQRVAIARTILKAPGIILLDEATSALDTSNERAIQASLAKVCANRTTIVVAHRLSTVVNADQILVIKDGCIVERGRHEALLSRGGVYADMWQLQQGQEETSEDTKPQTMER

SMILES | inhibition
N/C(=N/OS(=O)(=O)c1ccc([N+](=O)[O-])cc1)c1ccncc1 | 18% (inactive)
CCSc1nc(O)c(C2OC(=O)c3c2ccc(OC)c3OC)c(=O)n1CC (centres undefined) | 109% (active)
COc1cc2ccc(=O)oc2c(O)c1OCC=C(C)C | 10% (inactive)
CC(=O)N1CC23C=CC(CC2CC12CCCCCC2)O3 (centres undefined) | 0% (inactive)
CC(=O)c1cn(C)c(=O)[nH]c1=O | 2% (inactive)
CC(=O)Oc1ccc(C2OC(=O)c3ccccc3N2C(C)=O)cc1 (centres undefined) | 8% (inactive)
O=C1c2ccccc2C(=O)C1c1ccccc1 | 4% (inactive)
O=c1[nH]cnc2c1ncn2[C@@H]1O[C@H](CO)[C@@H](O)[C@H]1O | 5% (inactive)
Nc1ccc2[nH]ncc2c1 | -7% (inactive)
CCN(CC)CCN1C(=O)C(=O)/C(=C(/O)c2c(C)[nH]c(C(=O)OC)c2C)C1c1cccnc1 (centres undefined) | 9% (inactive)
Cc1ccc2c(c1)c1c(n2C)C(=O)CCC1 | 0% (inactive)
COc1ccc(N2C(=O)C3CCCN3C2=O)cc1 (centres undefined) | 7% (inactive)
COc1cccc(OC2OC3COC(C)(C)OC3C(O)C2NC(C)=O)c1 (centres undefined) | 30% (inactive)
CC[N+](C)(C)Cc1ccccc1Br | 2% (inactive)
C[C@H](NC(=O)Nc1ccccc1F)C(=O)O | 7% (inactive)
COc1cc(NC(=O)N[C@@H](Cc2ccccc2)C(=O)O)cc(OC)c1 | 2% (inactive)
CN(C)CCOc1ccccc1Cc1ccccc1 | 14% (inactive)
CCc1cn([C@H]2C[C@H](O)[C@@H](CO)O2)c(=O)[nH]c1=O | 16% (inactive)
COc1ccc(CCn2c(C)cc3c(c2=O)C(c2ccncc2)C(C#N)=C(N)O3)cc1OC (centres undefined) | 6% (inactive)
